Structures are written as SMILES. About 1,900 (0.58%) of roughly 330,000 compounds were called active. Another 4% or so got no clear call; they are omitted. Not all results are given here. Measured potencies and affinities stand elsewhere. Unmarked numbers belong to inactive results. Rule as the data show it: inconclusive = inhibition above about 70% without an active follow-up result; inactive = below that.

The assay can be described thus: M. tuberculosis growth inhibition, HTS (AID 449762).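 Also: bacterial growth assessed after seven days of incubation.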 Conditions: M. tuberculosis H37Rv growth inhibition, 7H9 media; at 25 µM; hits give high values.
Usually inhibition stands for the relative decrease from the control value, in per cent. For the molecule `Cc1ccc(C)c(Nc2ccc(C(=O)NCCc3ccccc3)cn2)c1`, the inhibition is 4.16%.

Regarding `O=C(CCN=C1NS(=O)(=O)c2ccccc21)Nc1ccc(F)cc1Cl`, the inhibition was 7.31%. In the case of `c1ccc(N2CCN(c3nc4cc5c(cc4s3)OCCO5)CC2)cc1`, the inhibition is 5.85%. The same measure for `c1ccc2c(c1)CCN(c1nc3cc4c(cc3s1)OCO4)C2`: 38.1%; for `COc1ccc(S(=O)(=O)N2CCN(CC(=O)N3CCc4ccccc4C3)CC2)cc1OC`: -1.57%; for `CCCC(=O)NNC(=O)CC(=O)Nc1ccccc1C(=O)O`: 2.33%. For `O=C(NC(=S)Nc1cccc2ncccc12)c1ccccc1` the value was 0.24%; for `O=C(NC(=S)Nc1cccc2cnccc12)c1ccccc1`, 5.56%. For `CNC(=O)Cc1nc2ccccc2n1CC(=O)Nc1cc(C)cc(C)c1` the value was -9.59%; for `COc1ccc(CN2[C@@H](CC(C)=O)c3cc(C(F)(F)F)ccc3S2(=O)=O)cc1`, -4.65%. With `Cc1nnnn1-c1ccc(CC(=O)O)cc1`, the inhibition was -0.97%. For `CC(C)(C)OC(=O)NCCCCCc1nnc(SCc2ccccc2)o1` the value was 68.1%; for `Cc1ccc(CSc2nnc(CCNC(=O)OC(C)(C)C)o2)cc1`, 6.64%; for `O=C(/C=C/c1c[nH]c2ccccc12)c1c(O)n(CCc2ccccc2)c(=O)[nH]c1=O`, 35.3%. For `CCCCn1c(O)c(C(=O)/C=C/c2ccc3c(c2)OCO3)c(=O)[nH]c1=O` the value was 1%; for `COCCNC(=O)c1ccc(NC(=O)C2(c3ccccc3)CCCC2)cc1`, 40.9%; for `CCn1c(CSCc2ccc(C)cc2)n[nH]c1=S`, 3.1%. For `CC1(C)CCC[C@]2(C)[C@H]3Cc4cc(O)ccc4O[C@]3(C)CC[C@@H]12` the value was 6.49%; for `Cc1cc(/C=N/n2cnnc2)c(C)n1-c1ccc(Cl)cc1`, -4.08%; for `Cc1cc(/C=N/n2cnnc2)c(C)n1-c1ccc(OCc2ccc(F)cc2)cc1`, -2.12%. Take `O=C(CCCC(=O)OCC(=O)c1ccc(Cl)cc1)NC1CCCCC1`: the inhibition is 30.8%. With `COc1ccc(C2(C#N)CCC(=O)N2c2ccccc2)cc1` (stereo unspecified), the inhibition was 5.44%. For `COc1ccc(Nc2nc(-c3ccc(OC)cc3)c(CCC(=O)O)s2)cc1` the value was 26.3%; for `COC(=O)CCc1sc(Nc2ccccc2)nc1-c1ccc(OC)cc1`, 52.4%.

Regarding `O=C(CCCN1C(=O)c2ccccc2C1=O)N1CCN(c2ccccn2)CC1`, the inhibition is -8.5%.

As to `Cn1c(=O)c2c(nc(NCC3CCCO3)n2C)n(C)c1=O` (stereo unspecified), the inhibition is -5.47%.

The record behind these values is PubChem BioAssay AID449762 (Southern Research Specialized Biocontainment Screening …, 2010).
